Consider 27 compounds from PubChem BioAssay (NCI).

About 83,000 compounds went through this panel and 20% of them were active in at least one assay; those are over-represented in the sample as a whole.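 Cell lines were cultured in 96-well plates, exposed to a single compound concentration, and assessed for percent growth 48 hours later.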 Unmarked numbers belong to inactive results. Active and inactive are the calls of the source. How the source made its calls: active means growth percent below 10; inactive means the rest.

What all share (experiment): NCI-60 one-dose screen, 48 h (100 = growth as untreated, 0 = no growth, -100 = all killed)
Common to all, as to settings: 10 µM unless noted

The test system of assay [1] is NCI-H23 lung.
Assay [2] deals with NCI-H226 lung.
Assay [3] relates to NCI-H322M lung.
Assay [4] has as its system HOP-62 NSCLC.
Assay [5] relates to NCI-H460 lung.
The subject of assay [6] is HOP-92 NSCLC.
For assay [7], the system named is NCI-H522 lung.
Assay [8] concerns A549/ATCC NSCLC.
Assay [9] concerns 786-0 renal.
For assay [10], the system named is COLO 205 colon.

As for `COc1cc2nc3cc([N+](=O)[O-])ccc3c(NCCNCC(C)O)c2cc1OC` (stereo not given), the growth in [1] was -27.8% (active); in [2], -11.1% (active); in assay [3] it was -11.9% (active); in [4], -19.2% (active); in assay [5], -40.2% (active); in [6], -42.1% (active). Also, the growth in assay [7] was -26.6% (active); in assay [8], -26.8% (active); in assay [9] it was -3.6% (active); in assay [10], -76.6% (active).
Consider `CCCCCCCCCCCCCCCCCCOc1ccccc1CC(=O)OCC[N+](C)(C)C`, for which the growth in assay [1] is 40.2%; in assay [2], 28.7%; in assay [3] it was 66.5%; in assay [4], 4.93% (active); in [5], 13.5%; in [6], -14% (active). For the same compound, the growth is 2.19% (active) in [7], 11.5% in [8], 20.8% in assay [9] and -67.3% (active) in [10].
Consider `COc1cc(OC)c(NC(=O)c2cc3ccccc3cc2O)cc1Cl`, for which the growth in assay [1] is 10.7%; in assay [2] it was 77%; in assay [3], 40.2%; in assay [4], 68.2%; in [5], 11.2%; in assay [6], -31.2% (active). The growth is -19.9% (active) in assay [7], 32.1% in [8], 27.4% in [9] and 66.6% in assay [10].
Turning to `C=C1CC[C@@H]2[C@](C)(COC(C)=O)[C@H](OC(C)=O)CC[C@@]2(C)[C@@H]1CC(Nc1ccc(S(=O)(=O)Nc2ncccn2)cc1)C1=CCOC1=O` (stereo not given in full), the growth in assay [1] is 29.6%; in assay [2], -16.6% (active); in [3], 50.9%; in assay [4] it was 126%; in [5] it was 18.1%; in assay [6], 56.3%. In addition, the growth was -67.7% (active) in [7], 44.7% in [8], -10.1% (active) in assay [9] and -12.1% (active) in [10].
As for `CCOC(=O)C1=C(C)NC(=O)NC1c1c(Cl)n(CCCl)c2ccccc12` (stereo not given), the growth in [1] is 92.5%; in [2], 92%; in assay [3], 92.6%; in assay [4], 90.8%; in [5], 98.9%; in assay [6] it was 42.9%. In addition, the growth is 90% in assay [7], 95.4% in [8], 92.9% in [9] and 117% in [10].
In the case of `C=C1C(=O)O[C@H]2[C@H]1CC/C(Cn1cc(-c3ccccc3)nn1)=C\CC[C@@]1(C)O[C@@H]21`, the growth was -23.6% (active) in assay [1]; -25.8% (active) in assay [2]; 89.2% in assay [3]; 79.3% in assay [4]; 51.8% in assay [5]; -69.9% (active) in assay [6]. Moreover, the growth is -62% (active) in [7], 33.8% in assay [8], -78% (active) in [9] and -65.3% (active) in [10].
With `Clc1ccc2c(c1)C(c1c[nH]c3ccccc13)(c1c[nH]c3ccccc13)CCO2`, the growth in [1] is 93.5%; in assay [2], 79.7%; in [3], 90.8%; in [4], 46.4%; in assay [5], 85.3%; in assay [6] it was 43.1%. In addition, the growth was -62.7% (active) in assay [7], 24.6% in assay [8], 80.8% in [9] and 51.4% in assay [10].
`CC(=O)c1c(C)nc2ccccc2c1/C=C/c1ccc(F)cc1`: the growth in assay [1] is 81.7%; in assay [2], 77.2%; in [3], 96.8%; in [4], 92%; in assay [5], 91.5%; in [6] it was 75.6%. Also, the growth is 69.2% in assay [7], 83.8% in [8], 89.4% in assay [9] and 104% in [10].
`CCCCCCCC[C@@H]1N[C@@H](C(=O)OC)Cc2c1[nH]c1ccccc21`: the growth in assay [1] is 92.1%; in assay [2] it was 92.5%; in [3] it was 99.7%; in assay [4] it was 103%; in [5] it was 102%; in assay [6] it was 89.5%. Further, the growth in assay [7] is 86.6%; in assay [8], 104%; in assay [9], 96.2%; in assay [10], 113%.
On to `Nc1c(C(=O)Nc2ccccc2C(F)(F)F)sc2nc3c(cc12)CCC3`, for which the growth in assay [1] was 95.7%; in assay [2], 82.6%; in assay [3], 87.5%; in assay [4] it was 88.6%; in assay [5], 105%; in assay [6] it was 96.6%. Also, the growth in assay [7] is 85.7%; in [8] it was 90.4%; in assay [9], 93%; in [10] it was 115%.
`CC(C)Cn1cnc2c(=O)[nH]c(N)nc21`: the growth was 99.3% in assay [1]; 89.8% in [2]; 99.9% in assay [3]; 80.8% in [4]; 110% in assay [5]; 90.8% in assay [6]. Further, the growth was 70.8% in assay [7], 85.4% in [8], 98.9% in [9] and 97.1% in assay [10].
Regarding `O=C(CSc1nnc(-c2cnccn2)n1-c1ccccc1)c1ccc(Cl)cc1`, the growth is 108% in [1]; 104% in [2]; 95.5% in assay [3]; 97.7% in assay [4]; 103% in assay [5]; 81.4% in [6]. Further, the growth is 95.3% in assay [7], 91.7% in [8], 95.1% in assay [9] and 99.6% in [10].
Take `Nc1n[nH]c2cccc(C#Cc3cccc(NC(=O)c4cc(F)cc(C(F)(F)F)c4)c3)c12`: the growth is 65.8% in assay [1]; 46.6% in [2]; 93.9% in assay [3]; 95.2% in assay [4]; 77.8% in assay [5]; 39.1% in assay [6]. The growth in assay [7] was 62.6%; in assay [8], 84.4%; in [9] it was 86.4%; in assay [10], 83.7%.
Take `COc1cc2c(cc1OCCCN1CCN(CCCOc3cc4c(cc3OC)C(=O)N3CC(F)(F)C[C@H]3C=N4)CC1)N=C[C@@H]1CC(F)(F)CN1C2=O`: the growth in assay [1] is 54%; in [2], 95.5%; in assay [3] it was 97.9%; in assay [4], 97.4%; in assay [5], 27%; in assay [6] it was 10.8%. Moreover, the growth in assay [7] was -14.3% (active); in [8], 94.4%; in assay [9], 86.2%; in assay [10], 43.1%.
Turning to `O=C1Nc2ccccc2/C1=C/c1nc2ccccc2c(=O)[nH]1`, the growth in assay [1] was 75.8%; in assay [2] it was 94.5%; in assay [3], 101%; in [4] it was 76.3%; in assay [5], 95.1%; in assay [6] it was 94.1%. In addition, the growth in [7] is 94.1%; in assay [8] it was 100%; in assay [9] it was 104%; in assay [10], 117%.
As for `O=C(CN1C(=O)S/C(=C\c2ccccc2)C1=O)Nc1ncc(Cc2ccccc2Cl)s1`, the growth in assay [1] was 102%; in [2], 95.7%; in assay [3], 95.9%; in [4], 103%; in [5] it was 110%; in assay [6], 108%. Further, the growth is 81% in assay [7], 98.6% in assay [8], 107% in [9] and 113% in assay [10].
For `Cn1c(=O)cc2c3c(c(NCCCO)ccc31)C(=O)c1ccccc1-2`, the growth in [1] is 47.2%; in assay [2], 38.4%; in [3] it was 41.4%; in [4], 43.8%; in assay [5], 16.8%; in assay [6], 74.8%. In addition, the growth in [7] was 22.2%; in assay [8], 33.5%; in [9] it was 38.6%; in assay [10], 27.8%.
Turning to `COc1ccc(OC)c(Nc2nnc(-c3ccc(O)c(OC)c3)o2)c1`, the growth in assay [1] is 70.7%; in assay [2] it was 77.1%; in [3], 86.9%; in assay [4] it was 77.6%; in assay [5], 82.8%; in assay [6], 85.1%. In addition, the growth in assay [7] was 61.1%; in assay [8], 75.5%; in [9], 36.7%; in assay [10], 117%.
Regarding `O=C(O)c1cn(C2CC2)c2cc(N3CCN(Cc4ccc5ccccc5c4O)CC3)c(F)cc2c1=O`, the growth in assay [1] is 26.4%; in assay [2], 9.01% (active); in assay [3], 23.4%; in assay [4] it was -31% (active); in assay [5], 6.73% (active); in assay [6], -6.42% (active). Besides, the growth in assay [7] was 24.8%; in assay [8] it was -23.4% (active); in assay [9], 38.3%; in assay [10], 33.4%.
In the case of `Cn1c(=O)c2nc(/C=C/c3ccccc3)c(=O)[nH]c2n(C)c1=S`, the growth in assay [1] was 100%; in [2], 101%; in [3], 99.7%; in [4], 100%; in [5], 103%; in assay [6] it was 98.1%. The growth is 102% in assay [7], 107% in assay [8], 99.8% in assay [9] and 121% in assay [10].
As to `Cc1ccc(CNc2ccc3nc(CCC4CCCCC4)[nH]c3c2)cc1`, the growth in assay [1] is 30.6%; in assay [2], 43.2%; in [3], 92.3%; in assay [4] it was 73%; in assay [5], 58.4%; in assay [6], 0.719% (active). Also, the growth was 9.99% (active) in [7], 63.3% in [8], 52.2% in assay [9] and -30% (active) in [10].
Take `Ic1ccc(OCCCCn2ccnc2)cc1`: the growth in assay [1] is 66.6%; in assay [2] it was 80.5%; in assay [3], 85.3%; in assay [4] it was 72.3%; in assay [5], 92.5%; in assay [6], 34.7%. Besides, the growth in assay [7] was 67.4%; in assay [8], 78.1%; in assay [9], 83.7%; in assay [10], 29.3%.
As to `Cc1cccc(CNc2c3ccccc3nc3ccccc23)c1`, the growth was 29.7% in assay [1]; 40.6% in assay [2]; 40.3% in assay [3]; 40.4% in assay [4]; 8.71% (active) in assay [5]; 7.05% (active) in [6]. The growth in [7] was 52.1%; in assay [8], 22.6%; in assay [9] it was 24.2%; in assay [10], -16.2% (active).
On to `CN1CCN(c2cc(Nc3cc(C4CC4)[nH]n3)nc(Nc3ccc(CC(=O)NCc4cccc(F)c4)cc3)n2)CC1`, for which the growth in [1] was 23.2%; in assay [2], 3.21% (active); in assay [3], 20.5%; in assay [4], 8.32% (active); in assay [5] it was 13%; in assay [6], -15.6% (active). Moreover, the growth in assay [7] is 61.2%; in [8], 24.3%; in [9] it was 18.3%; in assay [10], -54.9% (active).
Turning to `Cc1nc2sc(C(=O)Nc3ccc(Br)cc3)c(N)c2cc1C(O)c1ccccc1` (stereo not given), the growth in assay [1] is 61.1%; in assay [2] it was 68%; in assay [3], 90.4%; in [4], 67.5%; in [5], 69%; in [6] it was 77%. In addition, the growth was 60.5% in assay [7], 64.4% in assay [8], 81% in [9] and 64.5% in assay [10].
In the case of `CCCCCCCCCCCCCCCCOCCCOP(=O)(O)C1CCCN(O)C1=O` (stereo not given), the growth in assay [1] was 18.5%; in assay [2] it was -21.9% (active); in [3] it was 28.6%; in assay [4] it was 11.9%; in assay [5], -9.19% (active); in [6], 39.3%. Besides, the growth in assay [7] was 26.2%; in assay [8], 17.8%; in assay [9], -10.4% (active); in assay [10], 4.27% (active).
Regarding `Cc1cc(C(=O)O)c(C)n1-c1cccc(C(=O)O)c1`, the growth in assay [1] was 78.7%; in assay [2], 100%; in [3] it was 94%; in assay [4], 96.7%; in [5], 35.1%; in assay [6], 90.5%. Further, the growth in assay [7] is 46%; in assay [8], 71.4%; in assay [9] it was 106%; in [10] it was 92.5%.
